# Screens: PubChem BioAssay, National Center for Advancing Translational Sciences (NCATS)
# Rows were chosen to be rich in hits. Some 3.3% of all compounds tested hit in one or more screens of this group.
# LDHA block: LDHA (human) enzyme inhibition | purified LDHA, NADH/diaphorase-resazurin fluorescence; hits give low values | activity change, % (values are at about 110 or 230 µM) | 0.15% of 480,000 active; in the data active = activity change below about -30%; inconclusive = mostly about -25% to -30%;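 also: plate controls were DMSO wells for no effect and wells without enzyme for full effect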
#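 LDH5 2 nM; NADH 0.06 mM, pyruvate 0.2 mM; 200 mM Tris pH 7.4, EDTA, Tween-20; 5 min RT. Detection: diaphorase 0.133 mg/mL + resazurin 37 µM, fluorescence ex540/em590 at 0 and 20 min; normalized to enzyme-free and DMSO wells.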
# DRD3 agonist: activates the human D3 dopamine receptor; P35462; D3R DiscoveRx beta-arrestin cells, luminescence, 90 min; max activation, %; 0.58% of 410,000 active; AID 652048; in the data active = max activation above about 30%; also: 0% is about no effect
#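 Agonist-mode cell screen: cells plated at 1500/well and incubated overnight at 37 °C, then exposed to library compounds for 90 min at 37 °C. Detection reagent was added for 30–60 min at room temperature, and luminescence was read.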
# PI4K2A block: PI4K2A (human) kinase inhibition | Q9BTU6 | activity change, negative = inhibition, % at 76.9 µM | purified PI4K2A, ADP-Glo luminescence, 1 h; hits give low values | 0.13% of 420,000 active; in the data active = activity change below about -50%; inconclusive = mostly about -30% to -49%;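 also: -100% = wells without enzyme as full effect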
#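 In this quantitative HTS, ADP production by PI4K2A was quantified luminescently after 1 h at ambient temperature; 100 microM adenosine served as plate-quality control.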
# DRD3 antagonist: blocks the human D3 dopamine receptor; P35462; D3R cells, DiscoveRx beta-arrestin luminescence, antagonist mode; hits give low values; max response, negative = inhibition, %; 2.5% of 360,000 active; AID 652054; in the data active = max response below about -50%; inconclusive = no clear call, values can overlap the other calls; also: % is scaled to controls: 0 for no effect and ±100 for the full control effect
#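 Cells plated overnight at 1500 cells/well, then exposed to library compounds with dopamine controls for 90 minutes at 37 degrees C. DiscoveRx reagent added for 30–60 minutes at room temperature; luminescence read, quantitative HTS format.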
# PI5P4Ka inh: inhibitors of human PI5P4K alpha; P48426; PI5P4Kalpha enzyme, ADP-Glo luminescence, 60 min; hits give low values; max response, %; 1.2% of 330,000 active; active = max response of -50% or lower; inconclusive = between -30% and -50%; inactive = -30% or higher; also: value at the top dose of about 77 µM; % is scaled to controls: 0 for no effect and ±100 for the full control effect
# Target sequence (P48426 whole entry, looked up): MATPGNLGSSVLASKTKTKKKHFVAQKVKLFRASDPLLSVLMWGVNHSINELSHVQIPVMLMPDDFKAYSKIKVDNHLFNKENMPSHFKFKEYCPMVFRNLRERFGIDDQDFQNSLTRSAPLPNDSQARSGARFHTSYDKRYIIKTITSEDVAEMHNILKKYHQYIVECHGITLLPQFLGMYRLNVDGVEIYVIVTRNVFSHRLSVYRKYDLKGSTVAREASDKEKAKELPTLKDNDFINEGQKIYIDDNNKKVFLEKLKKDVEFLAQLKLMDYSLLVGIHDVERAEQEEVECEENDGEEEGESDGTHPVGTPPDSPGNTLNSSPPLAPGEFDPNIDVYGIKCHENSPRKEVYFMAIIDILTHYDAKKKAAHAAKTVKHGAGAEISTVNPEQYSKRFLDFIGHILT
#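 Luminescence from ADP-Glo served as readout of PI5P4Kalpha activity in a qHTS format. Reaction: enzyme, substrate, compound, ATP at 5 microM final, 60 min at RT.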
# An asterisk follows results filed as active; u = inconclusive; x = not tested or not shown; ! = a repeat was not active.
SMILES,LDHA block,DRD3 agonist,PI4K2A block,DRD3 antagonist,PI5P4Ka inh
COc1ccc(/C=C/c2ccccc2)cc1[C@H]1[C@H]2C=CC[C@@H](C)[C@@H]2C(=O)N1Cc1ccccc1,0,-22,-2,-53*,-1
Cc1ccc(CCC2C3=C(CCCC3=O)OC3=C2C(=O)CCC3)cc1,-5,30*,-1,u,x
CN1C(C(=O)Nc2ccc(C(=O)O)cc2)=C(O)c2ccccc2S1(=O)=O,-8,60*,-7,-11,2
CN1C[C@H](C(=O)NC2(C)OC3(O)[C@@H]4CCCN4C(=O)[C@H](Cc4ccccc4)N3C2=O)CC2c3cccc4[nH]cc(c34)C[C@H]21 (stereo not given in full),-14,-57,8,-57*,-1
CC(CCN1CCN(c2ccccn2)CC1)c1ccccc1 (stereo not given),-22,6,-1,u,-2
CCCN1CCN(CCNC(=O)Nc2ccccc2Cl)CC1,-2,-18,2,-77*,2
COc1cc(C(=O)OCc2ccccc2F)cc(OC)c1Br,-4,x,x,x,x
Cn1c(O)c(C2=c3ccccc3=NC2=O)[nH]c1=S,-4,-9,-3,u,-15
C#CCOCCOCCOCCNc1nc(N2CCN(C(=O)CCCCCCCCCCNC(=O)[C@@H](CCC(=O)O)n3cc(CCCCCN)nn3)CC2)nc(N2CCN(C(=O)CCCCCCCCCCNC(=O)[C@@H](CCC(=O)O)n3cc(CCCCCN)nn3)CC2)n1,1,9,-2,24,-19
Cc1ccc2nc(-c3ccc(F)cc3)nc(SCC(=O)NCC3CCCO3)c2c1 (stereo not given),-3,-9,-6,0,2
O=C(CSc1nc2ccccc2o1)Nc1ccc(Oc2ccccc2)cc1,13,x,x,x,x
COc1ccc(C(C(=O)NC2CCCCC2)n2c(=O)c(-c3ccco3)nc3ccccc32)cc1 (stereo not given),-1,5,-11,6,u
Cc1oc(-c2ccccc2F)nc1CN1CCC(C(=O)NCc2cccs2)CC1,0,-1,1,-52*,-8
N#Cc1ccc(COC(=O)C2CCC(=O)N2)cc1 (stereo not given),-2,-10,-2,-52*,2
O=C(N/N=C/c1c(F)c(F)c(F)c(F)c1F)C1CC1,10,x,x,x,x
Cc1ccc(S(=O)(=O)Nc2ccc3c(c2)nc(CCN2CCCCC2)n3C)cc1,-8,-37,-10,-79*,6
CCC(c1nnnn1Cc1ccccc1)N1CCN(C/C=C/c2ccccc2)CC1 (stereo not given),1,-8,-1,-99*,-2
CCOc1ccccc1C(=O)NC1CC2CCCC(C1)N2Cc1ccc(C)cc1 (stereo not given),-4,-12,3,-80*,2
Cc1cc(=O)n2c(n1)NC(Nc1ccc(F)cc1)=NC2c1ccco1 (stereo not given),-11,x,x,x,x
COc1ccc(Nc2nc(-c3cc4cc(Cl)ccc4oc3=O)cs2)c(OC)c1,3,x,x,x,x
O=S(=O)(NCCO)c1ccc2ccccc2c1,-1,x,x,x,x
CC1CCCN(CCCNC(=O)c2ccc3c(c2)N(Cc2ccccc2F)C(=O)c2ccccc2S3(=O)=O)C1 (stereo not given),-1,-26,3,-112*,-5
Cc1cc(C(=O)COC(=O)c2ccc(O)cc2O)c(C)n1-c1ccccc1,1,18,1,6,-13
Cc1ccc(C)c(N(C(=O)c2nsc(Cl)c2Cl)C(C(=O)NC2CCCC2)c2ccc(O)cc2)c1 (stereo not given),-4,-15,-5,-62*,2
S=c1[nH]cc(-c2ccccc2)[nH]1,1,1,-2,-13,2
SMILES,LDHA block,DRD3 agonist,PI4K2A block,DRD3 antagonist,PI5P4Ka inh
CC(CN1CCCC1)OC(=O)c1ccc(Br)cc1 (stereo not given),0,-20,-4,-67*,5
CCCn1nnc(NC(=S)NC(=O)/C=C/c2ccco2)n1,3,-7,-5,-14,-63*
CC(=O)c1ccc(C(=O)O)s1,7,x,x,x,x
CCN(CC)CCNC(=O)C1c2cc(OC)c(OC)cc2C(=O)N(C)C1c1cccs1 (stereo not given),-1,-17,13,-98*,1
Cc1cccc(OCCCOc2cccc3cccnc23)c1C,1,5,1,-54*,9
CC(=O)c1cnc(N2CC(C)CC(C)C2)nc1C (stereo not given),12,x,x,x,x
CC1CCC/C(=N/NC(=S)Nc2ccccc2)C1 (stereo not given),2,x,x,x,x
CCOC1=C/C(=C/c2c(N)n3nc(CC(=O)N4CCCC4)sc3nc2=O)C=CC1=O,-4,-1,2,-6,-55*
C=CCNC(=O)c1cccc(C(=O)OC)c1,0,x,x,x,x
CCOc1nc(NCCc2ccc(OC)c(OC)c2)nc(NC(C)(C)CO)n1,-10,2,1,-62*,x
